About 79,000 compounds went through this panel and 15% of them were active in at least one assay; those are over-represented in the sample as a whole. Activity calls are given as the source filed them. Cut-off read from the data, not from the text of the source: active = growth inhibition above about 70%; inactive = the rest.
Experiment: NCI Yeast Anticancer Drug Screen. Data for the CLN2oe strain (AID 163);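 note: 0% = growth of vehicle-only control cultures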
Conditions: S. cerevisiae CLN2oe strain, active compounds read high
Description: Growth inhibition of yeast strains with defined genetic alterations is measured as a screen for potential anti-cancer activity. Selected strains with alterations in DNA damage repair or cell cycle control were exposed to compounds and growth inhibition was measured relative to vehicle treated controls. The strain used in this assay is CLN2oe

Measured: growth inhibition

O=C1c2ccc3ccccc3c2CCC1N1CCCCC1 (stereo not given)
active: at 100.0 µM 98%
inactive: at 1.2 µM 5% | at 3.7 µM 5% | at 11.0 µM 22% | at 33.0 µM 61%

C/C(=N\NC(N)=O)C(CN1CCOCC1)C(c1ccccc1)c1c(O)c2ccccc2oc1=O (stereo not given)
inactive: at 1.2 µM 4% | at 3.7 µM 3% | at 11.0 µM 4% | at 33.0 µM 4% | at 100.0 µM -2%

CN(CCc1ccc(Br)cc1)CCN1CCCCC1
active: at 33.0 µM 78% | at 100.0 µM 98%
inactive: at 1.2 µM 15% | at 3.7 µM 26% | at 11.0 µM 46%

CN(N=O)C(=O)NNC(=O)N(C)N=O
inactive: at 1.2 µM -5% | at 3.7 µM -4% | at 11.0 µM -7% | at 33.0 µM 11% | at 100.0 µM 41%

Oc1ccc2nc3ccccc3nc2c1
inactive: at 1.2 µM 4% | at 3.7 µM 2% | at 11.0 µM 11% | at 33.0 µM 22% | at 100.0 µM 67%

CC(C)CC(NC(=O)C(N)C(C)C)C(=O)NC(CCCCN)C(=O)Nc1ccc(N(CCCl)CCCl)cc1 (stereo not given)
inactive: at 1.2 µM -3% | at 3.7 µM 7% | at 11.0 µM 6% | at 33.0 µM 1% | at 100.0 µM -2%

O=c1oc2ccccc2c(O)c1C(c1ccc2ccccc2c1)c1c(O)c2ccccc2oc1=O
inactive: at 1.2 µM 7% | at 3.7 µM 21% | at 11.0 µM 27%
active: at 33.0 µM 78% | at 100.0 µM 97%

COC(COC(=O)N1CCN(C=O)CC1)C1=C(N2CC2)C(=O)C(C)=C(N2CC2)C1=O (stereo not given)
inactive: at 1.2 µM 12% | at 3.7 µM 23% | at 11.0 µM 25% | at 33.0 µM 29% | at 100.0 µM 53%
